{
  "source": "the OligoGym collection",
  "data": [
    {"molecular_target": "YWHAG", "assay": "pooled miR-30 sensor sort-seq; sequence = guide strand", "settings": "shRNA", "values": [
      {"sequence": "TTAAGTTTTCTTTTCATCTGAA", "sensor-assay potency score (higher = more potent)": 0.563},
      {"sequence": "TTCGCTGTAGGCCTTCTCGGAG", "sensor-assay potency score (higher = more potent)": -0.969},
      {"sequence": "TGAATCTACAGAACAGTCCAGA", "sensor-assay potency score (higher = more potent)": 0.0332},
      {"sequence": "TTCAGGTAGAACACTTTGCTCT", "sensor-assay potency score (higher = more potent)": -0.452},
      {"sequence": "TCCTTCTCTATCTTCTCCCGGT", "sensor-assay potency score (higher = more potent)": -0.85},
      {"sequence": "TTAATACTGTCAACTAATCAGA", "sensor-assay potency score (higher = more potent)": -0.755},
      {"sequence": "TTCTAAGTCTGTCAGTCTGGGA", "sensor-assay potency score (higher = more potent)": -0.946},
      {"sequence": "AATACCAGCACAGCTAGCCTGA", "sensor-assay potency score (higher = more potent)": -0.754},
      {"sequence": "TTACACTGTTCCATGTCTGTAG", "sensor-assay potency score (higher = more potent)": 0.201}
    ]},
    {"molecular_target": "YY1AP1", "assay": "pooled miR-30 sensor sort-seq; sequence = guide strand", "settings": "shRNA", "values": [
      {"sequence": "TGTTCTCTGACAATCCTTCTTG", "sensor-assay potency score (higher = more potent)": -0.0122},
      {"sequence": "TTCCTCTGTAGCATCTTCAGGT", "sensor-assay potency score (higher = more potent)": 0.0483},
      {"sequence": "TAAAGTTAGCTTGAGGCTCAGC", "sensor-assay potency score (higher = more potent)": -0.69},
      {"sequence": "TTTAACCTTCTCTACCTCCTTC", "sensor-assay potency score (higher = more potent)": 0.0131},
      {"sequence": "TGTCAAGAGCTGAACATGCTGC", "sensor-assay potency score (higher = more potent)": -0.313},
      {"sequence": "TTAAGACATATCCTGGTGCTAC", "sensor-assay potency score (higher = more potent)": -0.46},
      {"sequence": "TTCAAACAGATCTTCCATCAGC", "sensor-assay potency score (higher = more potent)": -0.176},
      {"sequence": "TTTTTCTAGGCCTTGATCTGAG", "sensor-assay potency score (higher = more potent)": -0.00665},
      {"sequence": "TTCCATCTTGACAACTTCCTCT", "sensor-assay potency score (higher = more potent)": 0.35},
      {"sequence": "TTTGCTTCCTTTTCGTGTCGGA", "sensor-assay potency score (higher = more potent)": 0.308},
      {"sequence": "TAGAAGGTACTTGTTGTCCTCA", "sensor-assay potency score (higher = more potent)": 0.0643},
      {"sequence": "ATGAACTTCCTTACACTGGGGT", "sensor-assay potency score (higher = more potent)": 0.289}
    ]},
    {"molecular_target": "YY2", "assay": "pooled miR-30 sensor sort-seq; sequence = guide strand", "settings": "shRNA", "values": [
      {"sequence": "TTCTGCTCCCACTTCCTCGTGC", "sensor-assay potency score (higher = more potent)": 0.239},
      {"sequence": "TCGTCTTCAATGCTATCCGGGA", "sensor-assay potency score (higher = more potent)": -0.643},
      {"sequence": "TGTCTGAGTCGCAATAGCCCAC", "sensor-assay potency score (higher = more potent)": -0.97},
      {"sequence": "TTGTGTCTGCAACATAAGCATT", "sensor-assay potency score (higher = more potent)": -1.56},
      {"sequence": "TACTGGACGCTTTCCGTCGGAA", "sensor-assay potency score (higher = more potent)": -1.27},
      {"sequence": "TAGGGGACCACATAGTCACGGA", "sensor-assay potency score (higher = more potent)": -0.62},
      {"sequence": "TAGCTGGTTGTCTGAGTCGCAA", "sensor-assay potency score (higher = more potent)": -1.47},
      {"sequence": "TTTGACCTGCATTTGCTTCTGC", "sensor-assay potency score (higher = more potent)": 0.61},
      {"sequence": "TTGAGCTCTCAAGAAAAGCTTT", "sensor-assay potency score (higher = more potent)": -0.69},
      {"sequence": "TTGACTGAGCGAACTTCCTGTT", "sensor-assay potency score (higher = more potent)": -0.213},
      {"sequence": "TCAAGTACTCGGAATAATCAGG", "sensor-assay potency score (higher = more potent)": -0.787},
      {"sequence": "TTTAGTAAATTCTGCCAGCTGT", "sensor-assay potency score (higher = more potent)": -0.34}
    ]},
    {"molecular_target": "ZBTB24", "assay": "pooled miR-30 sensor sort-seq; sequence = guide strand", "settings": "shRNA", "values": [
      {"sequence": "TTGAGAAGTATTCACTACTGGC", "sensor-assay potency score (higher = more potent)": 0.328},
      {"sequence": "TTGGAAGTCTGTGTAAGCCTTT", "sensor-assay potency score (higher = more potent)": -0.108},
      {"sequence": "TTAGGGATAACAACCACTGGGG", "sensor-assay potency score (higher = more potent)": -0.555},
      {"sequence": "TTGTACTTAAAGACCTTGCCAC", "sensor-assay potency score (higher = more potent)": -0.0819},
      {"sequence": "TTTAGCTGTCTGTTCTGGCTGA", "sensor-assay potency score (higher = more potent)": 0.857},
      {"sequence": "TTAAGTTTGACGGATCTCCAAA", "sensor-assay potency score (higher = more potent)": -1},
      {"sequence": "TGTAGCTGAAGAATATTCCTGA", "sensor-assay potency score (higher = more potent)": 0.823}
    ]}
  ]
}
